Experimental data: PubChem BioAssay AID1851 (National Center for Advancing Translational Sciences (NCATS), 2009)
The whole screen tested about 16,000 compounds, of which about 2,600 (16%) were called active. Roughly 20% stayed inconclusive and do not appear here. Calls follow the shape of the dose curve; as a rule, active = well fitted curve in the direction sought with a large enough effect; inconclusive = small, poorly fitted or top-dose-only effect, or effect the other way; inactive = no such curve, though single readings can be large or run the other way. The list is a sample of the results.

Target: Cytochrome P450 2D6 (Homo sapiens) (UniProt P10635)
Assay: Cytochrome panel assay with activity outcomes
Settings: recombinant CYP, pro-luciferin dealkylation, luminescence, p450-cyp2d6; series mostly up to 57.1 µM
% is scaled to controls: 0 for no effect and ±100 for the full control effect.

Sequence of Cytochrome P450 2D6 (Homo sapiens) (P10635 whole entry, looked up): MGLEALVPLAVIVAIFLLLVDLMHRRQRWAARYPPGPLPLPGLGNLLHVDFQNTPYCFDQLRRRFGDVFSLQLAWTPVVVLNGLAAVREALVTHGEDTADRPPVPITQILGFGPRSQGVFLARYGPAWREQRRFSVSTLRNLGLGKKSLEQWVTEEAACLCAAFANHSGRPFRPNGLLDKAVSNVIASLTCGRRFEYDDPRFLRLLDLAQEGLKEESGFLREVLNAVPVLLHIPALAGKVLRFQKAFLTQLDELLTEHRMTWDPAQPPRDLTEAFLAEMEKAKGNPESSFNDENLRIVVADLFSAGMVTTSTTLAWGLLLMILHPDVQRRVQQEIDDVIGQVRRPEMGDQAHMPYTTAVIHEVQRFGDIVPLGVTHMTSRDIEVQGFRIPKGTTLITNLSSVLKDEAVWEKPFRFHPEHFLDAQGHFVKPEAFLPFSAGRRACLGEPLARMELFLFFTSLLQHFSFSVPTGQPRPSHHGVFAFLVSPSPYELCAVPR

| Structure (SMILES) | AC50 | activity, negative = inhibition |
| --- | --- | --- |
| Cc1ccccc1S(=O)(=O)O[C@@H]1NS(=O)(=O)c2ccccc21 |  | 6.51% [at 11.4 µM] (inactive) |
| COc1cc(OC)c2nc(C)c3c(c2c1)N(c1ccc(O)cc1)CC3 | 3.16 µM (active) |  |
| CCc1ccc2c(c1)c(N=NC1=NC(=O)CS1)c(O)n2CC | inactive |  |
| NC(=NCc1ccc(Cl)c(Cl)c1)NC(=O)c1nc(Cl)c(N)nc1N | 12.6 µM (active) |  |
| CC(=O)c1c(C)[nH]c(C(=O)COc2ccc(C#N)cc2)c1C | inactive |  |
| CCCCOC(=O)Nc1ccccc1C(=O)OC | inactive |  |
| COC(=O)C1CCN(CC(=O)Nc2sc3c(c2C#N)CCC3)CC1 | 1.12 µM (active) |  |
| Cc1cccc(NC(=O)CSc2nc(-c3ccccc3)c(C#N)c(=O)[nH]2)c1C | inactive |  |
| CSc1nc(N)c2ncn([C@H]3O[C@H](COP(=O)(O)OP(=O)(O)O)[C@@H](O)[C@@H]3O)c2n1 | inactive |  |
| CC(C)OC(=O)C(C)(C)Oc1ccc(C(=O)c2ccc(Cl)cc2)cc1 |  | -6.74% [at 25.6 µM] (inactive) |
| COc1ccc2[nH]cc(C=O)c2c1 | inactive |  |
| CC(CC(=O)O)CC(=O)Nc1ccc(S(N)(=O)=O)cc1 (stereo not drawn) | inactive |  |
| CC1(C)O[C@@H]2C[C@H]3[C@H]4C[C@H](F)C5=CC(=O)CC[C@]5(C)[C@@H]4[C@H](O)C[C@]3(C)[C@]2(C(=O)CO)O1 | inactive |  |
| CCOc1ccc(NC(=O)CN2CCN(S(=O)(=O)c3ccc(Cl)cc3)CC2)cc1 | inactive |  |
| NOCC(=O)O | inactive |  |
| CC(=O)NN1C(=O)c2ccc(Oc3cccc([N+](=O)[O-])c3)cc2C1=O | inactive |  |
| CCOC(=O)C1(S(=O)(=O)c2ccccc2)CCN(Cc2ccccc2)CC1 | 2 µM (active) |  |
| CCc1nnc(NC(=O)c2cc(-c3ccccc3)nn2-c2ccccc2)s1 | inactive |  |
| CC(=O)N1CCC2(CCN(Cc3nccs3)CC2)CC1 | inactive |  |
| CC1(C)OCC([C@H](O)C2=CCCCC2=O)CO1 |  | 9.36% [at 11.4 µM] (inactive) |
| Cn1c(=O)c2c(nc(N3CCN(c4ccccn4)CC3)n2Cc2ccccc2Cl)n(C)c1=O | inactive |  |
| c1cncc(-c2nc(NCc3cccs3)c3ccccc3n2)c1 | 6.31 µM (active) |  |
| CCc1nn(C)c(-c2n[nH]c(=S)n2N)c1Cl | inactive |  |
| N[C@@H](Cc1ccnnc1)C(=O)O |  | -0.458% [at 11.4 µM] (inactive) |
| COc1ccc(NC(=O)c2cc(-c3ccccc3Cl)no2)cc1 | inactive |  |

| Structure (SMILES) | AC50 | activity, negative = inhibition |
| --- | --- | --- |
| O=C(c1ccc2c(c1)N(Cc1ccc(F)cc1)C(=O)CS2)N1CCOCC1 | inactive |  |
| CC(=O)OC[C@@H]1O[C@H](CCO/N=C\[C@@H](C)[C@H](OCc2ccccc2)C(C)C)C=C[C@@H]1OC(C)=O |  | -18.8% [at 11.4 µM] (inactive) |
| CN(C)C[C@H]1CCC[C@@H](CN(C)C)C1=O |  | -1.21% [at 11.4 µM] (inactive) |
| CNc1nc(-c2ccccc2CN(C)C)nc2ccccc12 | 3.98 µM (active) |  |
| COc1ccc(-c2nc3cnc(N4CCOCC4)nc3n(C[C@H]3CCCO3)c2=O)cc1 | inactive |  |
| CCOC(=O)C(=CNc1cccc(C)c1C)C(=O)OCC | 1.58 µM (active) |  |
| Cc1ccc(NC(=O)C2C3CCCC2C3c2ccccc2)cc1C (stereo not drawn) | inactive |  |
| COc1ccc2nc(N3C(=O)CC(Cc4ccc(Cl)cc4)C3=O)sc2c1 (stereo not drawn) | inactive |  |
| Cc1noc(NS(=O)(=O)c2ccc(NC(=O)CC34CC5CC(CC(Br)(C5)C3)C4)cc2)c1C | inactive |  |
| CCOC(=O)C1=C(C)N=C2c3ccccc3C(=O)C2C1c1ccc(C)cc1 (stereo not drawn) | inactive |  |
| NC(=O)[C@H]1CC2(CC(c3cccc(NC(=O)c4ccccc4)c3)=NO2)CN1C(=O)[C@H]1CCC(=O)N1 (stereo partly drawn) | inactive |  |
| CC(C)c1ccc(Cn2ccc3c4c(N)nc(NC5CC5)nc4ccc32)cc1 | 1 µM (active) |  |
| Oc1ccc2ccccc2c1/C=C\c1ccc2c(Br)cc(Br)c(O)c2n1 |  | -2.53% [at 11.4 µM] (inactive) |
| CN(CCCNC(=O)c1cccn2c(=O)c3ccccc3nc12)Cc1ccccc1 | 2.24 µM (active) |  |
| CCCCN1C2=NCCCN2c2ccccc21 | 5.01 µM (active) |  |
| COc1ccc(CNc2ncnc3ccc(-c4cccc(C#N)c4)cc23)c(OC)c1 | inactive |  |
| COc1ccc(N(CC(=O)NN=C2CCCC2)S(=O)(=O)c2ccccc2)cc1 | inactive |  |
| CC12CCC(C(=O)Nc3ncc([N+](=O)[O-])s3)(OC1=O)C2(C)C (stereo not drawn) | inactive |  |
| Cn1c(Oc2ccccc2)c(C=O)c2ccccc21 | inactive |  |
| Oc1ccc(Cc2nccc3cc(O)c(O)cc23)cc1O | 1.26 µM (active) |  |
| Cc1nn(C)cc1C(=O)NNC(=S)Nc1ccccc1 | inactive |  |
| CSc1nc2c(c(=O)[nH]1)C(c1ccncc1)C(C(=O)OC(C)C)=C(C)N2 (stereo not drawn) | inactive |  |
| O=C(NCCc1ccccc1)C(=O)NCC1(c2ccccc2)CCCC1 | inactive |  |
| COC(=O)CCC(=O)NNC(=O)c1ccc(Br)cc1 | inactive |  |
| Cc1cc(=O)oc(C)c1C(=O)N1CCCCC1 | inactive |  |

| Structure (SMILES) | AC50 | activity, negative = inhibition |
| --- | --- | --- |
| COC(=O)[C@@]1(Cc2ccc(OC)cc2)[C@@H]2C(=CC(=O)[C@H]2CC(=O)C(=O)N(C)C)CN1C(=O)c1ccccc1 | inactive |  |
| CCOC(=O)CC1C(=O)NCCN1S(=O)(=O)c1ccc(Cl)c(Cl)c1 (stereo not drawn) | inactive |  |
| O=c1[nH]c(=S)[nH]c(-c2ccccc2)c1Cc1c(O)ccc2ccccc12 |  | -6.41% [at 11.4 µM] (inactive) |
| COc1cc(OC)c2cc(-c3ccncc3)cnc2c1 | inactive |  |
| COc1ccccc1-c1nccc(-n2ccnc2)n1 | 15.8 µM (active) |  |
| COc1ccccc1N1CCN(CCN2C(=O)CC3(CCCC3)CC2=O)CC1 | inactive |  |
| CC1=CC(C)(C)N(C)C(=O)N1c1ccc(Cl)cc1 | inactive |  |
| COc1ccc2[nH]cc(CCNc3ncnc4ccc(-c5cccnc5)cc34)c2c1 | 7.94 µM (active) |  |
| CCOC(=O)Cc1csc(NC(=O)c2c(-c3c(Cl)cccc3Cl)noc2C)n1 | inactive |  |
| CN(C)CCC=C1c2ccccc2C=Cc2ccccc21 | 6.31 µM (active) |  |
| Cc1ccc(-n2nnnc2Sc2nc([N+](=O)[O-])nn2C)cc1C | inactive |  |
| C/C(=C\c1ccc(Cl)cc1)C(C)(C)C(=O)O |  | 6.46% [at 11.4 µM] (inactive) |
| Cc1ccc(S(=O)(=O)NCC2CCC(C(=O)O)CC2)cc1 (stereo not drawn) | inactive |  |
| Nc1ccn([C@H]2O[C@@H](COP(=O)(O)O)[C@@H](O)[C@H]2O)c(=O)n1 |  | 0.248% [at 11.4 µM] (inactive) |
| CCOC(=O)c1nc2sc(C)c(C)c2c(=O)[nH]1 | inactive |  |
| COc1cccc(-c2cncnc2NC2CCNCC2)c1 | inactive |  |
| CC1(C)Cc2c(sc3c2C(=O)N(c2ccccc2)C2=NCCN23)CS1 | inactive |  |
| O=c1/c(=C\c2ccc(O)cc2)sc2n1C(c1ccccc1)C(c1ccccc1)=NN=2 (stereo not drawn) | inactive |  |
| CCCNC(=O)OC[C@@H]1O[C@H](CCO/N=C\C[C@H]2C=C[C@H](OC(C)=O)[C@@H](COC(C)=O)O2)C=C[C@@H]1Oc1ccc(OC)cc1 |  | -15.6% [at 11.4 µM] (inactive) |
| CCc1noc(C)c1C(=O)Nc1nc(-c2cc(C)ccc2C)c(C)s1 | inactive |  |
| Oc1cc(O)c2c(c1)O[C@H](c1ccc(O)c(O)c1)[C@H](O)C2 | inactive |  |
| CC(=O)Nc1ccc([N+](=O)[O-])cn1 | inactive |  |
| Cc1cccc(CNc2ncnc3ccc(-c4cccnc4)cc23)c1 | 12.6 µM (active) |  |
| CCOc1ccccc1NC(=O)C1Cc2ccccc2CN1S(C)(=O)=O (stereo not drawn) | inactive |  |
| CCOc1cc(CNc2ccc(OC)cc2)cc(Br)c1OCC(=O)NC(C)(C)C | inactive |  |

| Structure (SMILES) | AC50 | activity, negative = inhibition |
| --- | --- | --- |
| CCS(=O)(=O)c1ccc2c(c1)N(S(C)(=O)=O)CC(C(=O)NCCOC)O2 (stereo not drawn) | inactive |  |
| O=C(c1sc2ccccc2c1Cl)N1CCN(c2ccc(F)cc2)CC1 | inactive |  |
| CCn1ccc(C(=O)NC2=C(C#N)CCC2)n1 | inactive |  |
| COc1ccc2cc(CCNC(=O)C3CC3)c(=O)[nH]c2c1 | inactive |  |
| COc1ccc(CNc2ncnc3ccc(-c4ccccc4OC)cc23)c(OC)c1 | inactive |  |
| Cc1ccc2[nH]c3nc(CCCn4ccnc4-c4ccccc4)nnc3c2c1 |  | -15.6% [at 11.4 µM] (inactive) |
| CCc1c(C(=O)O)[nH]c2ccc(Br)cc12 | inactive |  |
| COc1cccc(-c2[nH]nc3c2C(c2ccc(C)o2)C(C#N)=C(N)O3)c1 (stereo not drawn) | inactive |  |
| Cc1sc(NC(=O)c2ccccc2)c(C(=O)NCCN(C)C)c1C | 14.1 µM (active) |  |
| CCOC(=O)c1cc(C#N)c(Oc2ccccc2OC)nc1-c1ccccc1 | inactive |  |
| COc1cccc(C2=NOC(C(=O)Nc3ccc(OC)c(OC)c3)C2)c1 (stereo not drawn) | inactive |  |
| Nc1nc2c(c(=O)[nH]1)CN(c1ccc(S(N)(=O)=O)cc1)CN2 |  | -2.27% [at 11.4 µM] (inactive) |
| N#Cc1cccc(-c2nc3cnc(Oc4cccc(Cl)c4)nc3n(C3CC3)c2=O)c1 | inactive |  |
| CCOC(=O)c1ccc(NC(=O)C2CCCO2)cc1 (stereo not drawn) | inactive |  |
| CCn1c(SCC(=O)OC)nnc1C1CCCCC1 | inactive |  |
| C=C(C)[C@H]1CC=C(C)/C(=N/NC(=O)CNc2ccccc2OC)C1 | inactive |  |
| C=CCOc1cccc(CNn2cn[nH]c2=S)c1 | inactive |  |
| O=c1c2ccccc2c(-c2ccccc2)nn1Cc1ccc(Cl)cc1 | 11.2 µM (active) |  |
| COc1ccc(/C=C/C(=O)NCc2cn(C)nc2C)cc1COc1ccc(Br)cc1 | inactive |  |
| Cc1ccc(CCNC(=O)C2CC(c3ccccc3[N+](=O)[O-])=NO2)cc1 (stereo not drawn) | 2.51 µM (active) |  |
| COc1ccc(N2CCN(C(=N)/C(C(C)=O)=C(\C)O)CC2)cc1 | inactive |  |
| CN(C)CC[C@@H](c1ccccc1)c1ccccn1 | inactive |  |
| COC(=O)N1CCC2(CC1)CN(C(=O)Nc1cccc(C#N)c1)C2 | inactive |  |
